PubChem BioAssay (EPA / NIEHS)
Values joined by “and” are separate entries in the source; they are usually repeats but may differ in a detail not shown here. Equal values may be shown once. Some compounds were tested as several samples or in several runs, with calls that do not always agree. Active and inactive are the calls of the source. The calls were made as follows: active = hit-call score of the fitted dose curve at least 0.9, where 1 is the maximum; inactive = score below 0.9.

Legend:
[1] = ATG_GLI_CIS: Attagene CIS-FACTORIAL HepG2 Assay for human Zinc Finger Protein GLI1 (AID 2282945); conditions: HepG2, Attagene cis-factorial reporter mRNA, GLI element; actives raise or lower the signal
Procedure, shortened: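 HepG2 cells transiently transfected with cis-promoter multiplexed reporter units report endogenous transcription factor activity. After 24 h chemical exposure, reporter mRNA was quantified by RT-PCR, 6-FAM labelling, HpaI digestion and capillary electrophoresis, with bidirectional fitting against DMSO.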

[2] = target: Bile acid receptor (Homo sapiens) (UniProt Q96RI1); experiment: ATG_IR1_CIS: Attagene CIS-FACTORIAL HepG2 Assay for human Nuclear Receptor Subfamily 1 Group H Member 4 (NR1H4), IR1 submotif (AID 2282946); conditions: IR1 reporter transcription, actives raise or lower the signal
Procedure, shortened: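 Transient MRTU transfection, HepG2; 24 h dosing; RNA → RT-PCR → 6-FAM primer extension → HpaI digest → capillary electrophoresis fluorescence. Gain/loss of signal fitted relative to DMSO.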

[3] = ATG_GRE_CIS: Attagene CIS-FACTORIAL HepG2 Assay for human Glucocorticoid Response Elements (GRE) (AID 2282947); conditions: HepG2 GRE cis-reporter, Attagene multiplex mRNA; actives raise or lower the signal
Procedure, shortened: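 HepG2 cells transiently transfected with multiple cis-promoter reporter units measure endogenous TF activity; 24 h compound exposure. Reporter mRNA quantified by RT-PCR, FAM labelling, HpaI digestion and capillary electrophoresis; bidirectional fit vs DMSO baseline.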

[4] = ATG_ISRE_CIS: Attagene CIS-FACTORIAL HepG2 Assay for human Interferon Regulatory Factor 1 (IRF1) binding to an Interferon-Stimulated Response Element (ISRE) (AID 2282948); conditions: HepG2 ISRE cis-reporter (Attagene), mRNA transcription readout; actives raise or lower the signal
Procedure, shortened: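 Quantitation relies on labelled RT-PCR fragments separated by capillary electrophoresis. Human HepG2 cells bearing cis-promoter reporter constructs were treated 24 h; DMSO served as baseline for bidirectional fitting.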

[5] = ATG_M_32_CIS: Attagene CIS-FACTORIAL HepG2 Assay for M32 Transcription Factor (Internal Marker) (AID 2282949); conditions: HepG2 Attagene cis-factorial M32 reporter, mRNA; actives raise or lower the signal;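 also: background control marker of the multiplexed CIS panel rather than a real target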
Procedure, shortened: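 Following 24 h chemical exposure of HepG2 cells transiently expressing cis-promoter reporter constructs, reporter transcript levels were determined by RT-PCR with fluorescent labelling and capillary electrophoresis, then fitted bidirectionally against DMSO.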

[6] = ATG_M_06_CIS: Attagene CIS-FACTORIAL HepG2 Assay for M06 Transcription Factor (Internal Marker) (AID 2282950); conditions: HepG2 Attagene CIS-FACTORIAL M06 internal marker reporter; actives raise or lower the signal
Procedure, shortened: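 One of many multiplexed endpoints: HepG2 reporter mRNA after 24 h dosing, detected by RT-PCR and capillary electrophoresis fluorescence; gain or loss of signal analysed against DMSO.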

[7] = target: Hypoxia-inducible factor 1-alpha (Homo sapiens) (UniProt Q16665); experiment: ATG_HIF1a_CIS: Attagene CIS-FACTORIAL HepG2 Assay for human Hypoxia Inducible Factor 1 (HIF1A) (AID 2282951); conditions: HepG2 Attagene cis-factorial HIF1a reporter transcription; actives raise or lower the signal
Procedure, shortened: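 Measures endogenous transcription-factor activity through cis-regulated reporter mRNA in HepG2. Cells dosed 24 h; transcripts quantified by RT-PCR with 6-FAM-labelled products separated by capillary electrophoresis; DMSO serves as negative control.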

[8] = target: Hepatocyte nuclear factor 6 (Homo sapiens) (UniProt Q9UBC0); experiment: ATG_HNF6_CIS: Attagene CIS-FACTORIAL HepG2 Assay for human Hepatocyte Nuclear Factor 6 (HNF6) (AID 2282952); conditions: HepG2 Attagene cis-factorial HNF6 reporter transcription; actives raise or lower the signal
Procedure, shortened: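 HepG2 cells transiently transfected with cis-element-driven multiplexed reporter units measuring endogenous transcription factor activity. After 24 h exposure, reporter mRNA quantified by RT-PCR, FAM-labelled fragments and capillary electrophoresis; bidirectional fitting versus DMSO.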

[9] = target: Heat shock factor protein 1 (Homo sapiens) (UniProt Q00613); experiment: ATG_HSE_CIS: Attagene CIS-FACTORIAL HepG2 Assay for human Heat Shock Transcription Factor 1 (HSE) (AID 2282953); conditions: HepG2 HSE cis-reporter, Attagene RNA transcription; actives raise or lower the signal
Procedure, shortened: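 Using HepG2 with transfected cis-driven reporter constructs, compound effects on endogenous factor activity are scored as reporter mRNA change at 24 h. Detection: RT-PCR, HpaI digestion, capillary electrophoresis; bidirectional fitting to DMSO.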

[10] = ATG_PBREM_CIS: Attagene CIS-FACTORIAL HepG2 Assay for human Phenobarbital-responsive Enhancer Module (PBREM) (AID 2282955); conditions: HepG2 PBREM cis-reporter, Attagene multiplexed transcription; actives raise or lower the signal
Procedure, shortened: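 Fluorescence of labelled reporter cDNA fragments, resolved by capillary electrophoresis, gives mRNA induction in transfected HepG2 cells treated for 24 h; DMSO serves as negative control and baseline.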

[11] = target: Paired box protein Pax-6 (Homo sapiens) (UniProt P26367); experiment: ATG_Pax6_CIS: Attagene CIS-FACTORIAL HepG2 Assay for human Paired Box 6 (PAX6) (AID 2282956); conditions: HepG2 CIS-FACTORIAL PAX6 reporter transcription, RNA readout; actives raise or lower the signal
Procedure, shortened: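 After twenty-four hours of chemical exposure, transfected HepG2 cells are harvested for RNA. Cis-promoter reporter transcripts are amplified, fluorescently labelled and sized by capillary electrophoresis, with gain and loss of signal scored against DMSO.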

[12] = ATG_PXRE_CIS: Attagene CIS-FACTORIAL HepG2 Assay for human Pregnane X Receptor Element (PXRE) (AID 2282957); conditions: HepG2 Attagene CIS-FACTORIAL PXRE reporter, mRNA; actives raise or lower the signal
Procedure, shortened: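 HepG2 cells transiently transfected with cis-element-driven multiplexed reporter units; after 24 h chemical exposure, reporter mRNA measured by RT-PCR, 6-FAM labelling, HpaI digestion and capillary electrophoresis. Bidirectional fitting relative to DMSO.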

[13] = ATG_PPRE_CIS: Attagene CIS-FACTORIAL HepG2 Assay for human Peroxisome Proliferator-activated Response Element (PPRE) (AID 2282958); conditions: HepG2 PPRE cis-element reporter, Attagene transcription factor profiling; actives raise or lower the signal
Procedure, shortened: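 Cells are first transfected transiently with the multiplexed reporter library, then dosed for 24 h. Total RNA is reverse-transcribed, amplified, fluorescently end-labeled and HpaI-cut before capillary electrophoresis; activity is fitted bidirectionally against DMSO controls.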

[14] = ATG_Sox_CIS: Attagene CIS-FACTORIAL HepG2 Assay for human SRY-box transcription factor (SOX) (AID 2282960); conditions: HepG2 Attagene cis-factorial SOX reporter, mRNA; actives raise or lower the signal
Procedure, shortened: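 Transient MRTU transfection of HepG2; 24 h compound incubation; TriZol RNA, oligo(dT) RT, PCR, 6-FAM primer extension, HpaI cut, CE. Bidirectional fit, DMSO = baseline.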

[15] = target: Transcription factor Sp1 (Homo sapiens) (UniProt P08047); experiment: ATG_Sp1_CIS: Attagene CIS-FACTORIAL HepG2 Assay for human Specificity Protein 1 (Sp1) (AID 2282961); conditions: HepG2 Sp1 cis-reporter transcription, actives raise or lower the signal
Procedure, shortened: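 Endogenous Sp1 activity was gauged in human liver HepG2 cells bearing transfected reporter units under a cis-regulating promoter. After 24 h dosing, reporter mRNA was quantified by RT-PCR with capillary electrophoresis, and activity fitted bidirectionally versus DMSO.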

[16] = ATG_SREBP_CIS: Attagene CIS-FACTORIAL HepG2 Assay for human Sterol Regulatory Element Binding (SREBP) (AID 2282962); conditions: HepG2 Attagene cis-factorial SREBP reporter, mRNA; actives raise or lower the signal
Procedure, shortened: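 Twenty-four hours after chemical dosing of transfected HepG2 cultures, reporter RNA was converted to cDNA, amplified, end-labelled with 6-FAM and resolved by capillary electrophoresis. Responses were fitted relative to DMSO.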

[17] = target: Signal transducer and activator of transcription 3 (Homo sapiens) (UniProt P40763); experiment: ATG_STAT3_CIS: Attagene CIS-FACTORIAL HepG2 Assay for human Signal Transducer and Activator of Transcription 3 (STAT3) (AID 2282963); conditions: HepG2, Attagene cis-factorial STAT3 reporter transcription; actives raise or lower the signal
Procedure, shortened: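 HepG2 cells transiently transfected with cis-element-driven multiple reporter transcription units; after 24 h chemical exposure, reporter mRNA measured by RT-PCR, 6-FAM primer-extension labelling, HpaI digestion and capillary electrophoresis. Bidirectional fitting versus DMSO baseline.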

[18] = ATG_TA_CIS: Attagene CIS-FACTORIAL HepG2 Assay for human TA Basal Promoter (AID 2282964); conditions: HepG2 Attagene CIS-factorial TA basal promoter reporter; actives raise or lower the signal
Procedure, shortened: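 Transient MRTU transfection of HepG2 preceded 24 h compound exposure. Reporter mRNA levels were then read by RT-PCR with capillary electrophoresis, and this background-control endpoint was fitted bidirectionally to DMSO.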

[19] = ATG_RORE_CIS: Attagene CIS-FACTORIAL HepG2 Assay for human RAR-related Orphan Receptor Element (RORE) (AID 2282959); conditions: HepG2 Attagene cis-factorial RORE reporter, mRNA; actives raise or lower the signal
Procedure, shortened: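 Cells were HepG2 carrying transfected cis-regulated reporter constructs, dosed for 24 hours. Total RNA was reverse-transcribed and reporter cDNA amplified, fluorescently labeled and sized by capillary electrophoresis. Activity was fitted bidirectionally relative to DMSO.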

[20] = ATG_MRE_CIS: Attagene CIS-FACTORIAL HepG2 Assay for human Metal Responsive Element (MRE) (AID 2282954); conditions: HepG2 MRE cis-reporter transcription, Attagene multiplex; actives raise or lower the signal
Procedure, shortened: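 HepG2 cells transiently transfected with multiple cis-element reporter units measure endogenous MTF1-driven transcription. After 24 h compound exposure, reporter mRNA is quantified by RT-PCR with 6-FAM labelling, HpaI digestion and capillary electrophoresis; bidirectional fits versus DMSO.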

Measured: AC50

Sequence of Hypoxia-inducible factor 1-alpha (Homo sapiens) (Q16665 whole entry, looked up): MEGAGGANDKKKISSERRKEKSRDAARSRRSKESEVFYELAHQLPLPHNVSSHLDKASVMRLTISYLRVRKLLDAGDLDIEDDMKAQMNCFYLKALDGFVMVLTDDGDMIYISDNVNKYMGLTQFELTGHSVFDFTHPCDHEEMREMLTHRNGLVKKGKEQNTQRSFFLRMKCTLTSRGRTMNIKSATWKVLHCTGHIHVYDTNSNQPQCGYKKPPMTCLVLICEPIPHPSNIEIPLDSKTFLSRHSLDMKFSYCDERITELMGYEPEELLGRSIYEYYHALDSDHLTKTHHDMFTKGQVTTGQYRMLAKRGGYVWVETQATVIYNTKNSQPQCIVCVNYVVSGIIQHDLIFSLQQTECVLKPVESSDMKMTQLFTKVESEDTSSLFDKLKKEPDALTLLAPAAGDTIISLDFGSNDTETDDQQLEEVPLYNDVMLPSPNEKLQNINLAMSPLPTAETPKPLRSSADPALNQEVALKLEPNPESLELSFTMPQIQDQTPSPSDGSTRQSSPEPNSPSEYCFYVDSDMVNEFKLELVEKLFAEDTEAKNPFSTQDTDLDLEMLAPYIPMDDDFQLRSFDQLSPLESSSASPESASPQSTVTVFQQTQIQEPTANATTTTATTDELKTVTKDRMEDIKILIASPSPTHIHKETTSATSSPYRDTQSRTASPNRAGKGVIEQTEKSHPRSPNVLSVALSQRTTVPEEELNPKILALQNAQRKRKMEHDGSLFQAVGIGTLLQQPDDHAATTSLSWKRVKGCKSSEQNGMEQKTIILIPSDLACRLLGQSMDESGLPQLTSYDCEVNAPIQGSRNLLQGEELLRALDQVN
Sequence of Transcription factor Sp1 (Homo sapiens) (P08047 whole entry, looked up): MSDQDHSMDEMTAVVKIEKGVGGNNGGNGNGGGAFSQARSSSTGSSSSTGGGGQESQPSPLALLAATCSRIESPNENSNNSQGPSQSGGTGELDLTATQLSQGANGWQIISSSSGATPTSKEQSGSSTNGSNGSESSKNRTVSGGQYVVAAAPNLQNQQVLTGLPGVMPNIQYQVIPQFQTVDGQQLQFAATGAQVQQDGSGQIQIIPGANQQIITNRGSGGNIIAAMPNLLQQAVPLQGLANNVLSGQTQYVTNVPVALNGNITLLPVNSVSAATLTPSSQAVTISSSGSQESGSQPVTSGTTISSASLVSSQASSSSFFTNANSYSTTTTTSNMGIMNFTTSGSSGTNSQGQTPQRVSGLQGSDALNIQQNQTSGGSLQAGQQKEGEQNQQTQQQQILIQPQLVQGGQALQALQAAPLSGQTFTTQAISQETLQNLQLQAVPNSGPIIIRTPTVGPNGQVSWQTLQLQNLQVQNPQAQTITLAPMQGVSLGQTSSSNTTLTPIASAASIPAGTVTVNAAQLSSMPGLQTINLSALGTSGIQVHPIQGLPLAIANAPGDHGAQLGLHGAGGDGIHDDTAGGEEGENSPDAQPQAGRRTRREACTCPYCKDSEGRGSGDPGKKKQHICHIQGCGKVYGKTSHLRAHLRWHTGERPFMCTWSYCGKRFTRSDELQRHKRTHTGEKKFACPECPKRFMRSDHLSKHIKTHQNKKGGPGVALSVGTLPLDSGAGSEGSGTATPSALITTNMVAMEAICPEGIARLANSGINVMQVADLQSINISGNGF
Sequence of Bile acid receptor (Homo sapiens) (Q96RI1 whole entry, looked up): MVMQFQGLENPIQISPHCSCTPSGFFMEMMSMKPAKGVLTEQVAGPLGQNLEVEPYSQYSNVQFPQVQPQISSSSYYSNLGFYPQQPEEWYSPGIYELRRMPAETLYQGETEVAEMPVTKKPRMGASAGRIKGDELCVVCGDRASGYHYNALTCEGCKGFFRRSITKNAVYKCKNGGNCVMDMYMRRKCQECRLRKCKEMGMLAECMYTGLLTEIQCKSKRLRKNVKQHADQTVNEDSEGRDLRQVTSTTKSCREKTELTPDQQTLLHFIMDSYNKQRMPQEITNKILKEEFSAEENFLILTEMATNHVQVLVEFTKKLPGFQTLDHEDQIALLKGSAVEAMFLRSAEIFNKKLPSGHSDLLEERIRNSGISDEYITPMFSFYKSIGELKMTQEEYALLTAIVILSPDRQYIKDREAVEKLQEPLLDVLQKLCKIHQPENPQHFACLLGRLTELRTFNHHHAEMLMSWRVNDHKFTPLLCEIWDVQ
Sequence of Heat shock factor protein 1 (Homo sapiens) (Q00613 whole entry, looked up): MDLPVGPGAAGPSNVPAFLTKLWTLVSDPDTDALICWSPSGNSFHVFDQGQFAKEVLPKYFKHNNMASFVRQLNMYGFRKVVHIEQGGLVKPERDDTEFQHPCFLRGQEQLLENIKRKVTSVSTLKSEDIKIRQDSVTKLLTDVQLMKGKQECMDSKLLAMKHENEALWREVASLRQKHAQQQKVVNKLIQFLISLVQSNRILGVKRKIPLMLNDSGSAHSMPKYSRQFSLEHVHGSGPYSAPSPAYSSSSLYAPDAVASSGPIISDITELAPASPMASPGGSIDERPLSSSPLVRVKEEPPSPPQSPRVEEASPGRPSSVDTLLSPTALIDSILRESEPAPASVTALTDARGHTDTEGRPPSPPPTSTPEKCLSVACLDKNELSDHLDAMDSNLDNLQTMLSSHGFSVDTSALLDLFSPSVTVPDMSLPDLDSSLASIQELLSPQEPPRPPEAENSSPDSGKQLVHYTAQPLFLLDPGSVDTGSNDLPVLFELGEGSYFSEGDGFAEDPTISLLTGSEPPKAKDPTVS
Sequence of Hepatocyte nuclear factor 6 (Homo sapiens) (Q9UBC0 whole entry, looked up, the tested form may be a part): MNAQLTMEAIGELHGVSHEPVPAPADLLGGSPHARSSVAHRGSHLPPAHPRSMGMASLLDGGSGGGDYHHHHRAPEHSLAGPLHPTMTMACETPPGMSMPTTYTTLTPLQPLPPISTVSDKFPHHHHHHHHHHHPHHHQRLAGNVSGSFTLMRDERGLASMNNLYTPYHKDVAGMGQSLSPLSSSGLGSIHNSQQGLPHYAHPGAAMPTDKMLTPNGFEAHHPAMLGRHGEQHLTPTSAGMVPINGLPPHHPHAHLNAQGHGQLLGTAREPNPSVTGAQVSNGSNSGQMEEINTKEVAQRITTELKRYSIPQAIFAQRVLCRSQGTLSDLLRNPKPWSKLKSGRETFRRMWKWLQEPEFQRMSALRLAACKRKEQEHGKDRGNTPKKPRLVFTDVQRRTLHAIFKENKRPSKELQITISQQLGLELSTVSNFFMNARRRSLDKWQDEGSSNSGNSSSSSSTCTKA
Sequence of Paired box protein Pax-6 (Homo sapiens) (P26367 whole entry, looked up): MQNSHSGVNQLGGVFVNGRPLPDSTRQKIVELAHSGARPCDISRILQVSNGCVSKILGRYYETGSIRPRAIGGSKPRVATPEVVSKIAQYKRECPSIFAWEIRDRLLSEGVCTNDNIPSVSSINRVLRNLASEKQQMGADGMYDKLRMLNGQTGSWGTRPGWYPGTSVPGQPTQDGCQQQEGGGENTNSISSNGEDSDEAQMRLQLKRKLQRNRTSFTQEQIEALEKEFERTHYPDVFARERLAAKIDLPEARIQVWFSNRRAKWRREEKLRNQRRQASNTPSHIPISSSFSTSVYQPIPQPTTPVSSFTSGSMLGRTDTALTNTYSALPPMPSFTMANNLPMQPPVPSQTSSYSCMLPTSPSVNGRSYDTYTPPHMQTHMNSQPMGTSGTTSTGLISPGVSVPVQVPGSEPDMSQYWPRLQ
Sequence of Signal transducer and activator of transcription 3 (Homo sapiens) (P40763 whole entry, looked up): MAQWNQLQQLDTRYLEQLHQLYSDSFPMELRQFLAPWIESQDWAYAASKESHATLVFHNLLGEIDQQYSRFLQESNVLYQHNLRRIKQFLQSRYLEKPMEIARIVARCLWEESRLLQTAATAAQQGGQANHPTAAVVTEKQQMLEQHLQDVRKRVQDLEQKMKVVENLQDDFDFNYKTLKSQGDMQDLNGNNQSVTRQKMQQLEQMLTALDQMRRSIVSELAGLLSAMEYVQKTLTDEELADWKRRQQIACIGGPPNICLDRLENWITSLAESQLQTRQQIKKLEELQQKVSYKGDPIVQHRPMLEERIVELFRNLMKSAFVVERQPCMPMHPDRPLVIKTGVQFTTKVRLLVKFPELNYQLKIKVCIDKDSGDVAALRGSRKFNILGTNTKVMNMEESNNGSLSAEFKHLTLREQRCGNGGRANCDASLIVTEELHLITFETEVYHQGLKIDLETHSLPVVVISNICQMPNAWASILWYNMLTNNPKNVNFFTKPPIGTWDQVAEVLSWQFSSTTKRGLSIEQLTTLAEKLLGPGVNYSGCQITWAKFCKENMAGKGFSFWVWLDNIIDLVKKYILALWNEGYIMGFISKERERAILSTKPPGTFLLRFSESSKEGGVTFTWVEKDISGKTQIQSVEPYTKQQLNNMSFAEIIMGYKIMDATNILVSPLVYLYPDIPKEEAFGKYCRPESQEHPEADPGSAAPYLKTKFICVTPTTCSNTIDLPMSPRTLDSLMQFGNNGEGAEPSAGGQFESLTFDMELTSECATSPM

OCC(F)(F)C(F)(F)C(F)(F)F
not listed: [19] | [20]
inactive: all other assays above

O=C(O)C=C(C(F)(F)F)C(F)(F)F
not listed: [9] | [19] | [20]
inactive: all other assays above

C#C[C@]1(O)CC[C@H]2[C@@H]3CCc4cc(OC)ccc4[C@H]3CC[C@@]21C
active: [12] 5.32 µM
not listed: [1] | [20]
inactive: all other assays above

O=C(O)C(F)(F)C(F)(F)C(F)(F)F
not listed: [1] | [9] | [19]
inactive: all other assays above

Nc1ccc(Oc2cccc(Oc3ccc(N)cc3)c2)cc1
active: [2] 24.6 µM | [3] 181 µM | [4] 24.7 µM | [5] 137 µM | [7] 26.9 µM | [11] 71 µM | [12] 25.7 µM | [13] 89.5 µM | [16] 136 µM | [17] 173 µM | [18] 26.8 µM
inactive: [6] | [8] | [10] | [14] | [15]

CCCCCCS
active: [4] 133 µM
not listed: [1] | [9]
inactive: all other assays above

FC(F)(F)C(F)(F)C(F)(F)C(F)(F)C(F)(F)C(F)(F)C(F)(F)C(F)(F)F
not listed: [1]
inactive: all other assays above

c1ccc(-c2ccccc2-c2ccccc2)cc1
active: [2] 27.1 µM | [4] 100 µM | [12] 5.73 µM | [15] 100 µM | [16] 100 µM
not listed: [1] | [19]
inactive: all other assays above

O=C(O)C(F)(OC(F)(F)C(F)(OC(F)(F)C(F)(OC(F)(F)C(F)(F)C(F)(F)F)C(F)(F)F)C(F)(F)F)C(F)(F)F (stereo not given)
active: [12] 83.3 µM
inactive: [2] | [3] | [4] | [5] | [6] | [7] | [8] | [9] | [10] | [11] | [12] | [13] | [19] | [14] | [15] | [16] | [17] | [18]

CCCCCCOC(=O)c1ccccc1O
active: [12] 62.5 µM
not listed: [1] | [20]
inactive: all other assays above

O=P(O)(O)OCCC(F)(F)C(F)(F)C(F)(F)C(F)(F)C(F)(F)C(F)(F)F
not listed: [1] | [19] | [20]
inactive: all other assays above

O=C(O)C(F)(F)C(F)(F)C(F)(F)C(F)(F)C(F)(F)C(F)(F)C(F)(F)C(F)(F)Cl
inactive: [2] | [3] | [5] | [6] | [8] | [10] | [12] | [14] | [15] | [16] | [17] | [18]
active: [4] 32.1 µM and 50 µM | [7] 50 µM | [20] 55.5 µM and 66.6 µM | [11] 59.1 µM and 50 µM | [12] 13.7 µM | [13] 39.2 µM and 35.4 µM | [19] 28.4 µM and 57.9 µM | [18] 50 µM
